# Screening results deposited in PubChem by National Center for Advancing Translational Sciences (NCATS).
# Rows were chosen to be rich in hits. Some 21% of all compounds tested hit in one or more screens of this group.
# RORgamma inh: blocks mouse ROR gamma transcriptional activity | 310,000 tested, 5.4% active | Potency, µM (titrated, usually from 53.6 µM), inactives show top-dose activity change, negative = inhibition, usual class: inhibitors | P51450 | Drosophila S2 Gal4-RORgamma UAS-luciferase reporter, 20 h; further: potency means the concentration at half of the fitted maximal effect; nearly all actives have a fitted effect of over 60% in size
# Target sequence (P51450 whole entry, looked up, the tested form may be a part): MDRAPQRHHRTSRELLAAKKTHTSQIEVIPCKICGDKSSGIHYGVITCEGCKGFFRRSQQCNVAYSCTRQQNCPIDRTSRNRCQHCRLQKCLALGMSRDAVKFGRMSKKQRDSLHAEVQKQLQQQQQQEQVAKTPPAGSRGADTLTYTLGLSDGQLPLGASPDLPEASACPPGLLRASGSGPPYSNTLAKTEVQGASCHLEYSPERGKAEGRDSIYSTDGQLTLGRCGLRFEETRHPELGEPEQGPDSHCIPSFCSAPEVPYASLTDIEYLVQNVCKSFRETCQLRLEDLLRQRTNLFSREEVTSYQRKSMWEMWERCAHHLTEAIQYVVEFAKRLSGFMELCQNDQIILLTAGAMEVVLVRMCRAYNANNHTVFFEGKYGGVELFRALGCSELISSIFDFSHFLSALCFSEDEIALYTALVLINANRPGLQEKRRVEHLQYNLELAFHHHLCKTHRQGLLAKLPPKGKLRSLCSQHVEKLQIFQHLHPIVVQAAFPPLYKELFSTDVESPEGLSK
#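 A Gal4/UAS one-hybrid system in insect cells: metallothionein-promoter Gal4–ROR gamma fusion plus Photinus luciferase reporter. Copper sulfate 700 uM final, 20 hr ambient incubation, luminescent detection after 10 min with reagent.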
# DT40 TDP1 CPT: growth inhibition of DT40 Tdp1-/-;hTDP1 cells with camptothecin (screen for TDP1 inhibitors) | chicken DT40 Tdp1-/-;hTDP1 cells + 20 nM CPT, ATP luminescence, 48 h | Potency, µM (titrated, usually from 46.2 µM), inactives show at the highest dose activity change, negative = growth inhibition, most hits filed as inhibitors | 420,000 tested, 12% active; further: potency means the concentration at half of the fitted maximal effect; nearly all actives have a fitted effect of over 55% in size
#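 Cell growth measured by CellTiter-Glo luminescence after a minimum 48 h, 37 C compound exposure with 20 nM CPT in Tdp1-knockout DT40 cells stably expressing hTDP1, seeded 400/well; qHTS titration format.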
# ELG1 repair inh: ELG1-dependent DNA repair inhibition; HEK293T ELG1-luciferase reporter, luminescence, 16 h; DNA damage induced by 5-fluorouridine; Potency, µM (top dose mostly 46.1 µM), for the others: top-dose activity change, negative = inhibition, most hits filed as inhibitors; 330,000 tested, 2.3% active; AID 504467; further: potency means the concentration at half of the fitted maximal effect; nearly all actives have a fitted effect of over 55% in size
#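 Cells (2,000 per well) received 5-fluorouridine plus test compound or DMSO and were incubated 16 hr at 37 °C, 5% CO2. Luciferase activity was read by luminescence 30 min after ONE-Glo addition; signal suppression marked inhibition of damage-induced ELG1 function.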
# DT40 TDP1 no CPT: qHTS for Inhibitors of human tyrosyl-DNA phosphodiesterase 1 (TDP1): qHTS in cells in absence of CPT; DT40 Tdp1-/- hTDP1 cells, no CPT, ATP luminescence, 48 h; Potency, µM (top dose mostly 46.2 µM), inactives show at the top dose activity change, negative = growth inhibition, most hits filed as inhibitors; 420,000 tested, 15% active; further: potency means the concentration at half of the fitted maximal effect; nearly all actives have a fitted effect of over 55% in size
#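 No-CPT arm: Tdp1-/-;hTDP1 DT40 cells (400/well) plus compounds, incubated ≥48 hr at 37 °C. Readout CellTiter-Glo luminescence.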
# IL1B secr inh: blocks inflammasome-driven IL-1 beta release | THP-1 LPS/ATP IL-1B secretion, AlphaLISA, 16 h; hits give low values | activity change, % at 57.5 µM | 360,000 tested, 4.7% active | AID 743279; in the data active means activity change below about -50%; inconclusive means mostly about -30% to -49%
#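 THP-1 cells pretreated 1 hr with compounds (up to 57.5 uM final), then stimulated with LPS (250 ng/mL final) plus ATP (1.25 mM final); secreted IL-1B measured by AlphaLISA after 16 hr, decreased signal indicating inhibition.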
# Gal4-VP16 FLuc: Gal4-VP16 reporter inhibition counter-screen; Potency, µM (series often up to 53.6 µM), inactives show at the highest dose activity, negative = inhibition, most hits filed as inhibitors; Drosophila S2 Gal4-VP16 UAS-luciferase, luminescence, 20 h; 310,000 tested, 3.5% active; AID 2546;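 further: Gal4-VP16 expression switched on by copper sulfate through the metallothionein promoter; potency means the concentration at half of the fitted maximal effect; nearly all actives have a fitted effect of over 50% in size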
# Numbers without * were called inactive; ? = inconclusive; / = no result given; [ ] = remark or other dose. Unless noted, the call rests on the fitted dose curve; in most records, active means well fitted curve in the direction sought with a large enough effect; inconclusive means small, poorly fitted or top-dose-only effect, or another doubt; inactive means no such curve, though single readings can be large; an effect the other way counts as inactive or inconclusive. On the % scale 0 is the no-effect control and ±100 the full control effect.
SMILES,RORgamma inh,DT40 TDP1 CPT,ELG1 repair inh,DT40 TDP1 no CPT,IL1B secr inh,Gal4-VP16 FLuc
COc1ccc(NC(=O)/C=C/c2cccc(C(F)(F)F)c2)cn1,8.9%,?,18.3µM*,?,?,-9.5%
COC(=O)c1cc(Cl)c(NC(=O)/C=C/c2ccc(OC)c(OC)c2)cc1OC,3.1%,?,?,23.1µM*,-2.7,3.1%[0.365 µM]
CCOc1ccc(-n2c(SCC(N)=O)nc3c([nH]c4ccccc43)c2=O)cc1,-16.1%,13µM*,?,?,52.5,-1.1%
Cc1nn(CCC(=O)NC(C)C)c(=O)c2nn(-c3ccccc3)c(C)c12,/,-11.5%,/,-7.9%,/,/
CCC(=O)Oc1c(C(=O)CC)cc2c(C)cc(=O)oc2c1C,-7.1%,?,?,?,-64.6*,-14.1%
CC(C)NC(=O)c1onc(CSc2nc3ccccc3[nH]2)c1C(=O)NC(C)C,-3.9%,-10.8%,12.5%,-7.3%,-3.4,-0.5%
CC(C)C(=O)NC(=S)Nc1ccc(S(=O)(=O)Nc2ccccc2)cc1,-2.8%,-18.3%,-0.1%,-29.4%,0.8,7.7%
CCOC(=O)N1CCN(C(=O)c2ccc3c(c2)NC(=O)/C(=C\c2cccc(C)c2)S3)CC1,-17.3%,?,-1.7%,13µM*,-25.2,-13.3%
COCCn1c(SCC(=O)Nc2ccc(OC)cc2OC)nc2ccccc2c1=O,?,-17.9%,5.1%,2.6%,5.0,1.6%
C=CCNc1nc(Nc2ccc(-c3nc4ccccc4o3)cc2)nc(N2CCOCC2)n1,-9.9%,29.1µM*,14.6µM*,25.9µM*,-7.1,-11.8%
O=C(/C=C/c1ccccc1)NC(=S)Nc1ccc(CN2CCOCC2)cc1,3.98µM*,?,?,18.4µM*,-109.4*,?
CCc1nc(SC)ncc1C(=O)N1CCN(c2cc(C)ccc2C)CC1,/,-24.6%,/,14.6µM*,/,/
CCOC(=O)c1ccc(NC(=O)c2nc(SC(C)C)ncc2Cl)cc1,/,16.4µM*,/,16.4µM*,/,/
CCOc1ccc(CCN2C(=O)C(=O)N([C@H](CCCN(C)Cc3ccccc3)CNCc3ccccc3)C[C@@H]2C(C)C)cc1,40.4%,/,5.5%,/,/,-1.3%
CCOc1ccc(S(=O)(=O)N2CCCC(C(=O)NCc3cccnc3)C2)cc1C (stereo not drawn),?,?,1.1%,25.9µM*,14.6,-2.7%
CCn1nnc(NC(=O)c2ccc(-c3ccc(Cl)cc3)o2)n1,?,-22.9%,?,-25.6%,-5.0,-13.9%
CC1(C(=O)Nc2cccc3c2CCCC3)CCN1C(=O)Cc1ccccc1Cl (stereo not drawn),/,?,/,?,-21.6,/
C=CCn1c(SCC(=O)NCc2ccc3c(c2)OCO3)nc2scc(-c3ccccc3)c2c1=O,27.7%,2.8%,?,-28.1%,?,-1.2%
COC(=O)[C@@]1(Cc2ccccc2)[C@H]2c3cc(C(=O)N4CCCC4)[nH]c3C[C@H]2CN1C(=O)c1ccccc1,-5.8%,/,/,/,/,2.3%
CC(C)(C)c1csc(NC(=O)Cc2ccc(S(=O)(=O)N3CCOCC3)s2)n1,/,?,-3.5%,14.6µM*,?,/
CCn1c(C)c(P(c2ccccc2)c2ccccc2)[n+]2ccccc12,4.5%,2.31µM*,-17.4%,1.46µM*,-20.4,-2.7%
O=C(c1ccccc1)c1ccc[nH]1,/,-6.4%,/,-9.8%,-25.3,/
Cc1oc(-c2cccc(Cl)c2)nc1CSc1nncn2c1cc1occc12,/,26.8%,/,-2.0%,/,/
O=C(Nc1nccs1)c1ccc(-c2ccc(Cl)cc2Cl)o1,3.55µM*,23.1%,?,-28.3%,4.0,5.01µM*
CC(CCc1ccccc1)NC(=O)CN(C)Cc1ccccc1F (stereo not drawn),20.4%,?,4.5%,?,-73.9*,3.8%
SMILES,RORgamma inh,DT40 TDP1 CPT,ELG1 repair inh,DT40 TDP1 no CPT,IL1B secr inh,Gal4-VP16 FLuc
COc1cccc(N2CC(NC(=O)c3cc(Cl)ccc3OC)CC2=O)c1 (stereo not drawn),/,?,/,16.4µM*,/,/
C=CC[C@H](CC(=O)NCCO)C(=O)NC[C@@H](OC(=O)[C@@H](CC=C)CC(=O)OC(C)(C)C)c1ccccc1,/,?,-7.4%,?,12.9,/
COc1ccc2c(c1)C1NC(=S)NC(C)(O2)C1C(=O)Nc1ccc(C)cc1C (stereo not drawn),-20.3%,-3.7%,-2.7%,?,-56.4*,3.8%
CCn1c(=NC(=O)CSC(C)=O)sc2ccccc21,-33.3%,20.6µM*,-0.2%,?,-15.6,-2.6%
C=CCn1c(=O)c2ccc(C(=O)NCc3ccccc3)cc2n(Cc2cccc(Cl)c2)c1=O,-41.1%,?,-8.6%,13µM*,-12.9,?
COc1ccccc1C=C1CCc2ccccc2C1=O,/,?,/,?,-7.2,/
COCCNc1nc(NC(C)C)nc2ccsc12,/,-29.6%,/,-21.8%,0.0,/
CCOC(=O)N1CCC(N(C(=O)Nc2ccc(CC)cc2)C(C)CC)CC1 (stereo not drawn),?,?,12.1%,23.1µM*,-8.0,10.3%
COc1ccc(C(=O)c2cn(CC(=O)Nc3ccc4c(c3)OCCO4)c3ccc(OC)cc3c2=O)cc1,/,20.6µM*,/,?,/,/
O=C(NCC1CCCO1)c1ccccc1 (stereo not drawn),-11.7%,0.0%,/,0.0%,17.6,0.8%
COc1ccc(C(=O)N(c2c(C)cccc2C)C(COC(C)=O)COC(C)=O)cc1,/,?,/,?,21.0,/
Cc1ccc(NC(C)c2cc(Cl)ccc2O)cc1 (stereo not drawn),?,-18.2%,-17.4%,-18.6%,-26.6,12.6µM*
